We go through 15 compounds from PubChem BioAssay (Tox21).

Assay [1] can be described thus: cAMP Responsive Elements (CRE) small molecule antagonists, cell-based qHTS assay: qHTS cell viability counter screen (AID 2060913). Also: nearly all actives have a fitted effect of over 40% in size. The gist of the method:
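HEK293T CRE-bla, 2,000 cells/well, 18 h preincubation; cpd in DMSO + NKH477 0.25 uM final, 3 h 37 C/5% CO2; LiveBLAzer 2 h RT, then CellTiter-Glo 30 min RT, luminescence.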

Assay [2] is described as follows: cAMP Responsive Elements (CRE) small molecule agonists, cell-based qHTS assay: qHTS cell viability counter screen (AID 2060914).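 Also: viability read after 3 h of compound exposure; nearly all actives have a fitted effect of over 50% in size.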 The gist of the method: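 CRE-bla HEK 293T cells, plated 18 h at 37 °C, were exposed to compounds for 3 h at 37 °C/5% CO2. Viability was then measured in the same wells by CellTiter-Glo luminescence after 30 min at room temperature.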

Records with an inconclusive call do not appear. A call without a number means that no potency is given here. Activity calls are given as the source filed them. Calls follow the shape of the dose curve; as a rule, active = well fitted cell-killing curve with a large enough effect in the repeat runs; inconclusive = weak or mixed curves, or effect the other way; inactive = flat fitted curve, though single readings scatter.

In the case of `CCCCCCCCCCCCS`, the Potency result in assay [1] and in assay [2] was “inactive” each time.
For the compound `CNC(=S)NC`, the Potency entry in assay [1] and in assay [2] was “inactive” in each case.
In the case of `C=C[Si](OCC)(OCC)OCC`, the Potency result in assay [1] and in assay [2] was “inactive” each time.
`O=C(O)c1ccc(-n2nc(-c3ccccc3O)nc2-c2ccccc2O)cc1`: the Potency entry in assay [1] and in assay [2] was “inactive” in each case.
`CC(=O)NC(=O)c1ccccc1O`: the Potency result in assay [1] and in assay [2] was “inactive” throughout.
On to `CN(N=O)C(=O)N[C@@H]1[C@@H](O)[C@H](O)[C@@H](CO)O[C@@H]1O`, for which the Potency entry in assay [1] and in assay [2] was “inactive” in each case.
Turning to `CN1C(=O)OC(C)(C)C1=O`, the Potency entry in assay [1] and in assay [2] was “inactive” each time.
Take `C1CN(CCOCCN2CCOCC2)CCO1`: the Potency result in assay [1] and in assay [2] was “inactive” throughout.
On to `OCC1CCCO1` (stereo not given), for which the Potency entry in assay [1] and in assay [2] was “inactive” each time.
`Cn1cc(S(C)=O)c(=O)c2ccc(F)cc21` (stereo not given): the Potency entry in assay [1] and in assay [2] was “inactive” each time.
Consider `CCOC(N)=O`, for which the Potency entry in assay [1] and in assay [2] was “inactive” each time.
On to `CCc1ccc(CCOc2ccc(CC3SC(=O)NC3=O)cc2)nc1` (stereo not given), for which the Potency entry in assay [1] and in assay [2] was “inactive” throughout.
As to `OC(CCl)CCl`, the Potency entry in assay [1] and in assay [2] was “inactive” in each case.
As to `O=C1OC(O)C(C(Cl)Cl)=C1Cl` (stereo not given), the Potency entry in assay [1] and in assay [2] was “inactive” in each case.
Take `O=C(O)CC(=O)C(=O)O`: the Potency result in assay [1] and in assay [2] was “inactive” in each case.
